Measured values as given in the supplement of paper PMC9023506.
Where a name gives a salt, the structure may show the parent alone.

test system: Danio rerio larvae (5 dpf); experiment: optomotor response to blue moving lines, difference vs DMSO (percentage points (treated minus DMSO)); higher = more of the behaviour than the DMSO vehicle control; conditions: 10 µM; exposure time: 3 h pre-incubation + 3 h imaging
Experimental: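 5-dpf wild-type zebrafish larvae were imaged in 96-well plates. They were treated with 190 Tocris FDA-approved drugs at 10 µM (1 µl/ml DMSO) for 3 h before and 3 h during imaging at 28.5 °C, 48 larvae per drug. Automated image analysis gave % time moving and optomotor responses. Values are drug group mean minus DMSO vehicle mean (n=844), in percentage points, for 10 behaviours.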

In order of rising “optomotor response to blue moving lines” value:
1. CC(C)C(=O)Nc1ccc([N+](=O)[O-])c(C(F)(F)F)c1 [Flutamide]  -17.2
2. CC/C(=C(\c1ccccc1)c1ccc(OCCN(C)C)cc1)c1ccccc1 [Tamoxifen citrate]  -14.3
3. Cc1nc(Nc2ncc(C(=O)Nc3c(C)cccc3Cl)s2)cc(N2CCN(CCO)CC2)n1 [Dasatinib]  -13.1
4. CN(CCOc1ccc(CC2SC(=O)NC2=O)cc1)c1ccccn1 (stereo not given) [Rosiglitazone]  -12.4
5. CC(CCc1ccc(O)cc1)NCCc1ccc(O)c(O)c1 (stereo not given) [Dobutamine hydrochloride]  -11.2
6. CN1CC2c3ccccc3Oc3ccc(Cl)cc3C2C1 (stereo not given) [Asenapine maleate]  -10
7. Cc1cc(C2CCCCC2)n(O)c(=O)c1 [Ciclopirox]  -8.77
8. NS(=O)(=O)c1cc2c(cc1Cl)NC(C1CC3C=CC1C3)NS2(=O)=O (stereo not given) [Cyclothiazide]  -7.83
9. CC(c1cc2ccccc2s1)N(O)C(N)=O (stereo not given) [Zileuton]  -7.52
10. COC(c1ccccc1)(c1ccccc1)[C@H](Oc1nc(C)cc(C)n1)C(=O)O [Ambrisentan]  -7.26
11. CC(C)n1c(/C=C/C(O)CC(O)CC(=O)O)c(-c2ccc(F)cc2)c2ccccc21 (stereo not given) [Fluvastatin sodium]  -4.94
12. CCC(C)(C)C(=O)O[C@H]1C[C@@H](C)C=C2C=C[C@H](C)[C@H](CC[C@@H]3C[C@@H](O)CC(=O)O3)[C@H]21 [Simvastatin]  -4.79
13. OCc1cc(C(O)CNCCCCCCOCCCCc2ccccc2)ccc1O (stereo not given) [Salmeterol xinafoate]  -3.67
14. Cc1ccc(-c2cc(C(F)(F)F)nn2-c2ccc(S(N)(=O)=O)cc2)cc1 [Celecoxib]  -3.07
15. CC(C)N(CCCCOCC(=O)NS(C)(=O)=O)c1cnc(-c2ccccc2)c(-c2ccccc2)n1 [Selexipag]  -1.72
16. NC(=O)OCC(COC(N)=O)c1ccccc1 [Felbamate]  -1.4
17. Cc1nnc(C(C)C)n1C1C[C@H]2CC[C@@H](C1)N2CC[C@H](NC(=O)C1CCC(F)(F)CC1)c1ccccc1 (stereo in doubt) [Maraviroc]  -0.85
18. COc1ccccc1OCCNCC(O)COc1cccc2[nH]c3ccccc3c12 (stereo not given) [Carvedilol]  -0.112
19. CC1=Nc2ccc(Cl)cc2S(=O)(=O)N1 [Diazoxide]  0.0367
20. COc1cc2nc(N3CCN(C(=O)c4ccco4)CC3)nc(N)c2cc1OC [Prazosin hydrochloride]  0.0687
21. CC(=O)S[C@@H]1CC2=CC(=O)CC[C@]2(C)[C@H]2CC[C@@]3(C)[C@@H](CC[C@@]34CCC(=O)O4)[C@H]12 [Spironolactone]  1.86
22. CCc1c2c(nc3ccc(OC(=O)N4CCC(N5CCCCC5)CC4)cc13)-c1cc3c(c(=O)n1C2)COC(=O)[C@]3(O)CC  1.97
23. N#Cc1ccc(C(c2ccc(C#N)cc2)n2cncn2)cc1 [Letrozole]  2.11
24. Nc1cccc2c1CN(C1CCC(=O)NC1=O)C2=O (stereo not given) [Lenalidomide]  3.02
25. COc1cc(N)c(Cl)cc1C(=O)NC1CCN(CCCOc2ccc(F)cc2)CC1OC (stereo not given) [Cisapride]  4.41
26. CCOC(=O)[C@H](CCc1ccccc1)N[C@H]1CCc2ccccc2N(CC(=O)O)C1=O [Benazepril hydrochloride]  5.7
27. CCOC(=O)C1=C(COCCN)NC(C)=C(C(=O)OC)C1c1ccccc1Cl (stereo not given) [Amlodipine besylate]  6.74
28. CCCCC(=O)N(Cc1ccc(-c2ccccc2-c2nnn[nH]2)cc1)[C@H](C(=O)O)C(C)C [Valsartan]  6.89
29. Cc1cccc(C)c1OCC(C)N (stereo not given) [Mexiletine hydrochloride]  7.61
30. C[C@]12CCC(=O)C=C1CC[C@@H]1[C@@H]2[C@@H](O)C[C@@]2(C)[C@H]1CC[C@]2(O)C(=O)CO [Hydrocortisone]  8.43
31. CCCc1nn(C)c2c(=O)[nH]c(-c3cc(S(=O)(=O)N4CCN(C)CC4)ccc3OCC)nc12 [Sildenafil citrate]  8.78
32. NC(=O)c1ncn([C@@H]2O[C@H](CO)[C@@H](O)[C@H]2O)n1 [Ribavirin]  9.25
33. O=C(O)C[C@H](O)C[C@H](O)/C=C/c1c(C2CC2)nc2ccccc2c1-c1ccc(F)cc1 [Pitavastatin calcium]  11
34. CCOC(=O)c1ncn2c1CN(C)C(=O)c1cc(F)ccc1-2 [Flumazenil]  11.4
35. CC(C)[C@H]1CC[C@H](C(=O)N[C@H](Cc2ccccc2)C(=O)O)CC1 [Nateglinide]  11.9
36. CCCCCCCN(CC)CCCC(O)c1ccc(NS(C)(=O)=O)cc1 (stereo not given) [Ibutilide hemifumarate]  12.1
37. COc1ccccc1OCC(O)CN1CCN(CC(=O)Nc2c(C)cccc2C)CC1 (stereo not given) [Ranolazine dihydrochloride]  13.8
38. C#CCN[C@@H]1CCc2ccccc21 [Rasagiline mesylate]  15.8
39. Cc1ccc(N(CC2=NCCN2)c2cccc(O)c2)cc1 [Phentolamine Mesylate]  16.3
40. Cc1ccsc1C(=CCCN1CCC[C@@H](C(=O)O)C1)c1sccc1C [Tiagabine hydrochloride]  24.1
